# Source: a collection of fitness landscapes (doi:10.1126/science.1257360)
# Over roughly 140,000 sequences, “enrichment ratio after two sorts for PhoP signalling” has its median near 0; the highest 2% begin near 11. This excerpt belongs to a sample that is enriched for the highest values.
# B1: PhoQ; a variant is named by its letters at X, in order, P23837 (parent)
# chain: MKKLLRLFFPLSLRVRFLLATAAVVLVLSLAYGMVALIGYSVSFDKTTFRLLRGESNLFYTLAKWENNKLHVELPENIDKQSPTMTLIYDENGQLLWAQRDVPWLMKMIQPDWLKSNGFHEIEADVNDTSLLLSGDHSIQQQLQEVREDDDDAEMTHSVAVNVYPATSRMPKLTIVVVDTIPVELKSSYMVWSWFIYVLSANLLLVIPLLWVAAWWSLRPIEALAKEVRELEEHNRELLNPATTRELTSLVRNLNRLLKSERERYDKYRTTLTDLTHSLKTPLXXLQXXLRSLRSEKMSVSDAEPVMLEQISRISQQIGYYLHRASMRGGTLLSRELHPVAPLLDNLTSALNKVYQRKGVNISLDISPEISFVGEQNDFVEVMGNVLDNACKYCLEFVEISARQTDEHLYIVVEDDGPGIPLSKREVIFDRGQRVDTLRPGQGVGLAVAREITEQYEGKIVAGESMLGGARMEVIFGRQHSAPKDE
# Variants of: B1
# Experiment: enrichment ratio after two sorts for PhoP signalling (ratio (wild type AVST 3.29)); higher = more functional
# Conditions: with PhoP (E. coli)
row,Variant,enrichment ratio
1,PVYQ,≤ 0.25
2,GLRF,≤ 0.25
3,VHDP,≤ 0.25
4,NRQL,≤ 0.25
5,DQAF,≤ 0.25
6,KQIG,≤ 0.25
7,WLRY,≤ 0.25
8,TTQF,22.7
9,LTAF,≤ 0.25
10,GTQF,≤ 0.25
11,YTWN,≤ 0.25
12,YTQF,≤ 0.25
13,STWN,≤ 0.25
14,TTWN,15.1
15,NHDF,≤ 0.25
16,THDF,11.6
17,YTAF,≤ 0.25
18,SHDF,≤ 0.25
19,TTAF,14
20,RKCR,≤ 0.25
21,QNKW,≤ 0.25
22,YVTW,≤ 0.25
23,DWIG,≤ 0.25
24,ERDP,≤ 0.25

row,Variant,enrichment ratio
1,VGHC,≤ 0.25
2,NFWG,≤ 0.25
3,KTWY,≤ 0.25
4,YTGL,≤ 0.25
5,TTWS,11.9
6,TTSA,11.5
7,TTGL,12.3
8,TTYN,12.5
9,KSYN,≤ 0.25
10,STGL,9.48
11,TTWI,9.7
12,WIYN,≤ 0.25
13,YTSA,≤ 0.25
14,KQSA,≤ 0.25
15,YTWS,≤ 0.25
16,IEKA,≤ 0.25
17,RHPA,≤ 0.25
18,PCEP,≤ 0.25
19,MEYV,5.49
20,WFPG,≤ 0.25
21,TMFD,≤ 0.25
22,AHCM,9.33
23,THSS,8.94
24,AKKL,≤ 0.25

row,Variant,enrichment ratio
1,YGCL,2.74
2,YHQH,≤ 0.25
3,TTHI,11.5
4,WIMF,≤ 0.25
5,YTGF,≤ 0.25
6,YTMF,5.8
7,TTGF,17.1
8,LTGF,≤ 0.25
9,YTHN,≤ 0.25
10,KSHN,≤ 0.25
11,YTHI,≤ 0.25
12,TTHN,15.7
13,NVHI,≤ 0.25
14,CTMF,25.7
15,WRNH,≤ 0.25
16,PTGD,≤ 0.25
17,HQVK,≤ 0.25
18,VNRG,≤ 0.25
19,GRVA,≤ 0.25
20,FSSR,≤ 0.25
21,SFVK,≤ 0.25
22,IYPH,≤ 0.25
23,WNMY,≤ 0.25
24,WIMS,≤ 0.25

row,Variant,enrichment ratio
1,MEMF,0.449
2,TKMF,11.5
3,PTMF,≤ 0.25
4,YTMS,≤ 0.25
5,TTMS,26.8
6,GTYD,≤ 0.25
7,SAKT,≤ 0.25
8,FGAP,≤ 0.25
9,FCVG,≤ 0.25
10,RGTF,≤ 0.25
11,WISV,≤ 0.25
12,VHSV,≤ 0.25
13,ADSV,4.14
14,TISV,12.8
15,AISV,15.9
16,RISV,≤ 0.25
17,IHWP,≤ 0.25
18,WMPW,≤ 0.25
19,DDPW,≤ 0.25
20,WIPR,≤ 0.25
21,GRSL,≤ 0.25
22,TCMS,10.9
23,KCMA,≤ 0.25
24,TCIV,≤ 0.25

row,Variant,enrichment ratio
1,TCWV,2.38
2,TCMA,15.5
3,TCMI,15
4,HCMH,≤ 0.25
5,KCMH,≤ 0.25
6,TCMH,15.1
7,FCMA,5.8
8,TCMD,≤ 0.25
9,TCMV,14.6
10,FRCS,≤ 0.25
11,HLCG,≤ 0.25
12,TQVV,4.23
13,LDFE,≤ 0.25
14,SIYM,0.397
15,FWIR,≤ 0.25
16,LPTL,≤ 0.25
17,AFEF,≤ 0.25
18,SVVF,≤ 0.25
19,FPHE,≤ 0.25
20,TCIG,≤ 0.25
21,TCMG,11.4
22,TCMF,26.2
23,TCNV,16.2
24,KCTG,≤ 0.25

row,Variant,enrichment ratio
1,KCNV,≤ 0.25
2,TCTG,20
3,TCVG,≤ 0.25
4,TYMF,≤ 0.25
5,KSNV,≤ 0.25
6,FCMF,0.805
7,VCTG,0.404
8,IPQW,≤ 0.25
9,TEEP,≤ 0.25
10,KVAI,≤ 0.25
11,VSKE,≤ 0.25
12,LVPE,≤ 0.25
13,KFTM,≤ 0.25
14,VECA,3.45
15,FAFY,≤ 0.25
16,SNSG,10.7
17,GRCQ,≤ 0.25
18,DDFY,≤ 0.25
19,TGSW,≤ 0.25
20,RFSN,0.949
21,TCWG,≤ 0.25
22,TCHQ,23.4
23,TCFK,≤ 0.25
24,TCHP,≤ 0.25

row,Variant,enrichment ratio
1,TCGG,21.5
2,TCVC,≤ 0.25
3,WFIY,≤ 0.25
4,HKKD,≤ 0.25
5,VKAH,≤ 0.25
6,AFQW,≤ 0.25
7,SKSK,≤ 0.25
8,SKSM,14
9,SKIM,20.9
10,HKSM,≤ 0.25
11,SKSF,≤ 0.25
12,SKRC,≤ 0.25
13,SKIC,30.5
14,SKFC,≤ 0.25
15,SKGM,≤ 0.25
16,SKPM,≤ 0.25
17,SKAM,28
18,SKRM,≤ 0.25
19,AFGE,≤ 0.25
20,KDQH,≤ 0.25
21,EESA,≤ 0.25
22,NRWG,≤ 0.25
23,FGTG,≤ 0.25
24,MKMF,≤ 0.25

row,Variant,enrichment ratio
1,TNYM,1.85
2,ANGW,11.4
3,NVGW,≤ 0.25
4,ANHW,≤ 0.25
5,AIGW,11.4
6,VHGW,≤ 0.25
7,AHGW,≤ 0.25
8,AVGD,≤ 0.25
9,AVGW,12.2
10,AGGW,0.253
11,RGVW,≤ 0.25
12,GKNA,≤ 0.25
13,CIQI,≤ 0.25
14,VWKV,≤ 0.25
15,QAIG,≤ 0.25
16,WRVK,≤ 0.25
17,MGME,13
18,MGTG,≤ 0.25
19,MGWG,0.67
20,MGMW,≤ 0.25
21,MGMG,42.5
22,MGMY,≤ 0.25
23,LMNI,≤ 0.25
24,KSSL,≤ 0.25

row,Variant,enrichment ratio
1,QSSL,9.11
2,VRSL,≤ 0.25
3,SDSL,0.277
4,NSSL,≤ 0.25
5,FSSL,≤ 0.25
6,ASSL,11.7
7,TSSL,13.7
8,SSSL,12.5
9,SYTR,≤ 0.25
10,VVCY,≤ 0.25
11,GKAF,≤ 0.25
12,SEFE,4.76
13,SEVG,25.6
14,SEGG,9.05
15,SEVI,12.2
16,SEVC,9.44
17,SEFG,15.8
18,SLVR,0.339
19,SEVR,12.1
20,SEFA,1.84
21,SLVI,2.14
22,SEVA,10.3
23,SCVR,1.05
24,RKKT,≤ 0.25

row,Variant,enrichment ratio
1,SLWN,≤ 0.25
2,RRRI,≤ 0.25
3,PERI,≤ 0.25
4,FFGE,≤ 0.25
5,YKRH,≤ 0.25
6,VSRE,≤ 0.25
7,VRMG,≤ 0.25
8,HGFC,≤ 0.25
9,SEMQ,8.89
10,SCVS,3.13
11,SLVS,1.29
12,SQWG,≤ 0.25
13,SEMN,4.75
14,SEMD,1.79
15,SEMS,14.3
16,SEWG,17.3
17,SEMK,7.11
18,SEVS,20.4
19,SEMI,17.1
20,SPWG,≤ 0.25
21,HDQV,≤ 0.25
22,HCLM,≤ 0.25
23,NDAA,≤ 0.25
24,NRLG,≤ 0.25

row,Variant,enrichment ratio
1,NMCH,≤ 0.25
2,HTPK,≤ 0.25
3,PDYQ,≤ 0.25
4,ANWA,≤ 0.25
5,HDKT,≤ 0.25
6,SAHC,≤ 0.25
7,SEKK,≤ 0.25
8,SEVK,12.3
9,SEGS,4.52
10,SEMG,21.5
11,SLVK,1.38
12,SEEG,2.48
13,EACH,2.01
14,FYVQ,≤ 0.25
15,GYNI,≤ 0.25
16,LYDQ,≤ 0.25
17,FGLS,8.38
18,FGLA,12.2
19,QGLV,7.45
20,FGLV,11.7
21,FPLV,≤ 0.25
22,FGLT,9.94
23,HKVW,≤ 0.25
24,VDRE,≤ 0.25

row,Variant,enrichment ratio
1,EAAG,≤ 0.25
2,CVSY,≤ 0.25
3,NSSY,≤ 0.25
4,FSSY,0.259
5,TSSY,14.6
6,KSSY,≤ 0.25
7,CSSY,17.5
8,KMIV,≤ 0.25
9,IVGD,≤ 0.25
10,TDFN,≤ 0.25
11,PLSM,≤ 0.25
12,VLSM,0.436
13,AKSM,15.5
14,TLSM,25.5
15,TNSM,23.5
16,SLSM,8.94
17,CLSF,10.1
18,ADSM,≤ 0.25
19,AHSM,4.11
20,CLSM,22.7
21,LNSM,0.463
22,MNSM,9.22
23,IDFI,≤ 0.25
24,NPDM,≤ 0.25

row,Variant,enrichment ratio
1,PIRV,≤ 0.25
2,EGSN,≤ 0.25
3,PKCK,≤ 0.25
4,RLKF,≤ 0.25
5,AIND,≤ 0.25
6,GVLN,10.1
7,AMSM,15.1
8,WISM,≤ 0.25
9,KMSM,≤ 0.25
10,KKSM,≤ 0.25
11,ALSM,17
12,AISM,15.9
13,NMSM,≤ 0.25
14,AQSM,10.4
15,AVSF,9.87
16,AVSM,11.3
17,ARSM,4.49
18,DRSF,≤ 0.25
